The panel holds about 83,000 compounds, 20% with a hit somewhere; the sample as a whole holds those more often.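 Cell lines were cultured in 96-well plates, exposed to a single compound concentration, and assessed for percent growth 48 hours later.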 Values without a mark were called inactive. Activity calls are given as the source filed them. The calls were made as follows: active = growth percent below 10; inactive = the rest.
Columns and labels:
Assay in all cases: NCI-60 one-dose screen, 48 h (100 = growth as untreated, 0 = no growth, -100 = all killed)
Conditions in all cases: 10 µM unless noted
HCT-15 colon = test system: HCT-15 colon
HT29 colon = test system: HT29 colon
SNB-75 CNS = test system: SNB-75 CNS
SNB-19 CNS = test system: SNB-19 CNS
U251 CNS = test system: U251 CNS
PC-3 prostate = test system: PC-3 prostate
SK-MEL-5 melanoma = test system: SK-MEL-5 melanoma
UACC-62 melanoma = test system: UACC-62 melanoma
LOX IMVI melanoma = test system: LOX IMVI melanoma
SK-MEL-28 melanoma = test system: SK-MEL-28 melanoma

SMILES	growth (HCT-15 colon)	growth (HT29 colon)	growth (SNB-75 CNS)	growth (SNB-19 CNS)	growth (U251 CNS)	growth (PC-3 prostate)	growth (SK-MEL-5 melanoma)	growth (UACC-62 melanoma)	growth (LOX IMVI melanoma)	growth (SK-MEL-28 melanoma)
O=C1CC(c2ccc(O)c(O)c2)Oc2cc(O)c([C@@H]3O[C@H](CO)[C@@H](O)[C@H](O)[C@H]3O)c(O)c21 (stereo partly specified)	102%	103%	102%	102%	98.1%	97.3%	103%	105%	104%	107%
Cc1cc(C)nc(NS(=O)(=O)c2ccc(Nc3ccc4c5c(n(CCCN(C)C)c(=O)c4c3)-c3ccccc3C5=O)cc2)n1	90.3%	74.8%	79.5%	91%		86.3%	85.6%	93.3%	72.6%	117%
N#Cc1ccc(N2Cc3cc(Cl)ccc3OC3=C2C(=O)N(Cc2ccccc2)C3=O)cc1	-44.9% (active)	-47.3% (active)	29.9%	69.1%		21.9%	-31.5% (active)	-35.5% (active)	-91.6% (active)	-44.4% (active)
COc1ccc(-n2cc(-c3ccc(Cl)c(Cl)c3)[nH]c2=O)cc1OC	93.4%	97.2%	91.8%	90.9%		93.2%	104%	87.5%	96.3%	103%
C=C(C)[C@@H]1CC[C@]2(C(=O)O)CC[C@]3(C)[C@H](CC[C@@H]4[C@@]5(C)C[C@@H](CC#Cc6ccc(Cl)cc6)C(=O)C(C)(C)[C@@H]5CC[C@]43C)[C@@H]12	45.5%	30.1%	70%	54%		25.9%	51.8%	-20.2% (active)	59.6%	-23.1% (active)
CC(=O)[C@@H]1CC[C@]2(C(=O)O)CC[C@]3(C)[C@H](CC[C@@H]4[C@@]5(C)Cc6c([nH]c7ccccc67)C(C)(C)[C@@H]5CC[C@]43C)[C@@H]12	44.3%	68.6%	94.7%	70.2%		40.7%	71.8%	67.9%	50.1%	78.5%
COc1ccc(-n2cc(COc3ccc4c5ccnc(C)c5n(CC(C)C)c4c3)nn2)cc1	63.4%	16%	61.8%	78.4%		55.6%	58.2%	71%	77.3%	87.4%
O=c1c2ccccc2n(CC(O)CN2CCCC2)c2c(Br)cccc12 (stereo unspecified)	103%	103%	79%	84.7%		95.9%	96.8%	119%	96.6%	96.9%
COc1ccc2c(c1)OC13Oc4cc(OC)ccc4C=C1CCCCC3=C2	92.6%	71.5%	89.8%	106%		69.6%	91.5%	89.4%	99.8%	111%
Cc1ccn2c3c(c(C(=O)O)c2c1)C(=O)c1ccccc1C3=O	58.8%	39.5%	87.8%	50.4%		84.8%	-98.9% (active)	0.126% (active)	48.9%	46%
CCOC(=O)C1=C(C)n2nc(CC#N)c(C#N)c2NC1c1ccc(Cl)cc1 (stereo unspecified)	97.1%	111%	86.1%	106%		91.3%	98.3%	94.4%	94.7%	101%
COc1ccc2c(c1)/C(=C1\S/C(=N/c3nnc(C)s3)NC1=O)C(=O)N2Cc1ccc(Cl)cc1	28%	54.7%	71%	35.7%		36.6%	30.9%	32.8%	39.4%	49.2%
O=c1cc(/C=N\Nc2nc(-c3ccc(Cl)cc3Cl)cs2)c2cc(Cl)ccc2o1	90.7%	99.3%	80.6%	106%		80.1%	86.3%	80.6%	89.8%	90.6%
N#Cc1c(-c2ccc(Cl)cc2)cc(-c2cc3ccccc3o2)nc1SCC(=O)c1ccc(Cl)cc1	91.4%	97.1%	76.7%	99.9%		84.6%	100%	93.5%	91%	100%
Cc1cnc(SCc2ccc(Cl)cc2)[nH]c1=S	101%	82.9%	85.2%	98.2%		104%	96.9%	99.4%	101%	98.9%
CN(C)CSc1nc2ccccc2s1	97.9%	95%	75.2%	110%		74.8%	96.9%	95.9%	90%	
CC1CCCN(CCCCCOc2ccc3oc4ccc(Cl)cc4c(=O)c3c2)C1 (stereo unspecified)	2.05% (active)	4.5% (active)	82.5%	86.4%		79.8%	-14.3% (active)	-43.1% (active)	10.9%	79.9%
COc1ccc(Sc2[nH]c(C(C)=O)c3ccccc23)cc1	53.9%	47.6%	48.1%	67.1%		52.1%	45.1%	47.1%	71.9%	84.1%
C1=CC2=CC=C3C=CC=C4C(c5nc6c7ccccc7c7ccccc7c6[nH]5)=CC(=C1)C2C34 (stereo unspecified)	90.8%	102%	102%	103%		78.8%	101%	61.6%	86.3%	107%

From PubChem BioAssay (NCI)
